Laboratory results reported in ChEMBL document CHEMBL4513135, “CO-ADD screening of IQOG CSIS (Spain) compounds”.
Potency and affinity values are given separately.

Experiments:
[1] = tested on: Klebsiella pneumoniae; details: Concentration 32 ug.mL-1; ASSAY_TEST Inhibition of Bacterial Growth; detection method Absorption (OD600); MEDIA CAMHB; plate type 384well; NBS; CORNING #3640; time 18 hr
[2] = tested on: Candida albicans; details: 32 ug/mL
[3] = tested on: Cryptococcus neoformans; details: Concentration 32 ug.mL-1; ASSAY_TEST Inhibition of Fungal Growth; detection method Resazurin; Absorption (OD600-OD570); plate type 384well; NBS; CORNING #3640

Row | Structure (SMILES) | Inhibition [1] | Inhibition [2] | Inhibition [3]
1 | Cc1ccc2nc(Cl)c(/C=N/C(C)(C)C)cc2c1 | 7.37% | 7.21% | -0.47%
2 | COc1ccccc1[C@H]1c2c(ccc3ccccc23)O/C(=N\Br)[C@@]1(Br)C#N | 5.34% | 8.63% | -5.55%
3 | O=C(N[C@H]1CC[C@H](O)CC1)c1ccccc1 | 10.98% | 2.54% | -38.05%
4 | N#Cc1c(Cl)nc(NC2CCN(Cc3ccccc3)CC2)c(C#N)c1-c1ccccc1 | 0.34% | -0.87% | -53.1%
5 | N#Cc1cc(C#N)c(NCCCC2CCN(Cc3ccccc3)CC2)nc1N | 10.46% | 0.89% | -57.65%
6 | O[C@H]1CC[C@H](NCc2ccccc2)CC1 | 16.79% | -0.77% | -37.74%
7 | COc1cccc(C=C2N=C(c3ccccc3)OC2=O)c1OC(C)=O | 0.25% | -1.1% | -5.03%
8 | CNC(=O)c1c(Cl)c2cc(OCc3ccccc3)ccc2n1C | 13.13% | 4.9% | -46.6%
9 | COc1ccc2c(c1)cc(CN)n2C | 13.36% | 2.3% | -4.4%
10 | CCC(Cc1ccccc1)NNC(=O)c1cc2ccccc2[nH]1 (centres undefined) | -8.95% | 1.13% | -1.62%
11 | N#Cc1cc(C#N)c(NCc2ccccc2)nc1N | -14.3% | 1.7% | 5.02%
12 | CCCC(=O)NCc1c(-c2ccc(Cl)cc2)nc2ccccn12 | -10.71% | 1.27% | -9.45%
13 | N#CC1(Br)C(=N)Oc2ccc3ccccc3c2C1c1cccc([N+](=O)[O-])c1 (centres undefined) | 16.38% | 11.2% | -26.58%
